Potency and affinity values are given separately.
These compounds were tested against Protein translocase subunit SecA (Escherichia coli (strain K12)) (UniProt P10408) (assay: Assay to Identify E. coli SecA ATPase Inhibitors). Conditions: 30 µM.
Format: functional
Set-up: scale not given: direction of the effect not stated beside the values

Protein translocase subunit SecA (Escherichia coli (strain K12)), sequence (P10408 whole entry): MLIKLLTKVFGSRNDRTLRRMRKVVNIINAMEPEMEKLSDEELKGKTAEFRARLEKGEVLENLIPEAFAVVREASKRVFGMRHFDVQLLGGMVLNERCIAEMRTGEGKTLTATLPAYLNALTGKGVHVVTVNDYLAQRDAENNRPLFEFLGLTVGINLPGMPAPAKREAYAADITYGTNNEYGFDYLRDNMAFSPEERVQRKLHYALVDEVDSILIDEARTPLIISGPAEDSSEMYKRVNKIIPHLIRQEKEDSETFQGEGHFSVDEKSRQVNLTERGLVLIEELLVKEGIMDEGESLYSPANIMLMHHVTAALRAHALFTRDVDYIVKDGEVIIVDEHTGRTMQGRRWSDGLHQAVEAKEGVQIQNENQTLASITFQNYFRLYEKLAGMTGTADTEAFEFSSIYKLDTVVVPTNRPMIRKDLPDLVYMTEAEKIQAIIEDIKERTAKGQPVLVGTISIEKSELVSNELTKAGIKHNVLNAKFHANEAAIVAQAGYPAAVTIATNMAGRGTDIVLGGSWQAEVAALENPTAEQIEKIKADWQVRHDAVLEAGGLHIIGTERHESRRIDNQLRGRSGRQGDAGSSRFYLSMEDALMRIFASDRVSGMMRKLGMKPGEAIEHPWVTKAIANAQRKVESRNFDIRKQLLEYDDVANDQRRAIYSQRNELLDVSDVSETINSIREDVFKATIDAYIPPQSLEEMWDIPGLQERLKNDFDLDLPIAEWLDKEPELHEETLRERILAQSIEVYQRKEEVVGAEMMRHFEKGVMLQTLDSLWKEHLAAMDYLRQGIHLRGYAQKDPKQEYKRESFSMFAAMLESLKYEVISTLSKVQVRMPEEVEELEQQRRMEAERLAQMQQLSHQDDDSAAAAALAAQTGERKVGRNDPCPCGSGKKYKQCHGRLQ

| SMILES | Percent Effect [%] |
| --- | --- |
| Cn1ccc(CN2CCC(COC3CCCC3)CC2)cc1=O | -2 |
| CCCC(NC(=O)c1cc(C)ccc1C)c1nnn[nH]1 (stereo not given) | -4.53 |
| NC(=O)C1CCCN(C(=O)c2cnc3c(cnn3C3CCCC3)c2)C1 (stereo not given) | -8.82 |
| Cc1ccc(NC2CCN(C(=O)CN(C)C3CC3)CC2)nn1 | -4.6 |
| CCCOCC(=O)NC1CCc2nc(C)cn2C1 (stereo not given) | -4.43 |
| CNC(=O)c1cc2c(nc1NCC(C)C)CCN(S(=O)(=O)C1CC1)CC2 | -6.06 |
| CC(C)n1cc(S(=O)(=O)N2CCCCC2)cn1 | -5.5 |
| Cc1cccc(N2CCN(C(=O)CN3CCN(CCO)CC3)CC2)c1 | -7.92 |
| CNc1cccc(C2CCCN(C(=O)c3ccncc3)C2)n1 (stereo not given) | -4.49 |
| CCN(CC)C(=O)Cn1ccc2cc(NC(=O)C3CCCO3)ccc21 (stereo not given) | -3.96 |
| Cc1nccn1-c1cc(CNC(=O)C(C)(C)C)ccn1 | -0.152 |
| CCOc1ccc(C(=O)NS(=O)(=O)c2cncc(Br)c2)cc1OC | -4.35 |
| CC(C)CNC(=O)CN1C=Nc2ccccc2S1(=O)=O | -6.73 |
| CC(CNC(=O)N1CCSCC1)Cc1cccs1 (stereo not given) | -4.11 |
| NS(=O)(=O)CCNC(=O)c1nnn(-c2ccc(F)cc2)c1C1CC1 | -0.864 |
| O=C(NCCOCC(F)(F)F)c1ccc(-c2ccco2)[nH]c1=O | -1.86 |
| O=C(NCCO)Nc1cccc(Cl)c1SC(F)F | -7.96 |
| Cc1nc(CN2CCCCC2Cn2cncn2)nc2ccccc12 (stereo not given) | -2.07 |
| N#CCSCCCN1CCCN(C(=O)c2ccccc2)CC1 | -1.53 |
| COC(=O)CCN1CCCC1c1ccccc1Cl (stereo not given) | -3.1 |

| SMILES | Percent Effect [%] |
| --- | --- |
| Cc1cncc(C2CCCN(C(=O)c3scnc3C)C2)n1 (stereo not given) | -5.85 |
| COCCc1noc(CN2CCN(CC(O)c3ccccc3)CC2)n1 (stereo not given) | -7.76 |
| O=C(NCc1ccc(F)cc1)N1CCC(C2OCCO2)CC1 | -3.74 |
| Cc1nn(C)c(C)c1C1CCCN1CC(=O)NC(C1CC1)C1CC1 (stereo not given) | -3.47 |
| Cn1ccc(C(=O)NC2CCC23CCN(C(=O)c2ccncc2)CC3)c1 (stereo not given) | 3.11 |
| CN(CC(=O)N1CCN(c2ncccn2)CC1)c1ccc(Cl)cn1 | 0.47 |
| Cc1ncsc1CN1CC[C@H]2OCC[C@@]2(C(=O)NC(C)C)C1 | -3.99 |
| Cc1nc(C)n(CC2CCCN(CCCOc3ccccc3)C2)n1 (stereo not given) | -3.18 |
| Cc1csc(CNC(=O)N(C)Cc2cnn(C)c2)n1 | -2.05 |
| Cc1noc(-c2ccc(N3CCCC(C(=O)N4CCSCC4)C3)nc2)n1 (stereo not given) | -5.7 |
| CC(=O)NCCNC(=O)CN1CCN(Cc2nccn2C)C(C)C1 (stereo not given) | -6.92 |
| COc1ccc(CNC2CCN(CCc3ccncc3)CC2)cc1O | -6.94 |
| O=C1[C@@H]2CCN(Cc3ccoc3)C[C@@H]2OCCN1Cc1cccnc1 | -4.73 |
| Cc1nccn1-c1cc(CNC(=O)CCNC(=O)C2CCCC2)ccn1 | -5.76 |
| Cc1nn(C)cc1CN1CCC(C2Nc3ccccc3S(=O)(=O)N2)CC1 (stereo not given) | -3.36 |
| O=C(N[C@@H]1CN(Cc2ccc3c(c2)OCO3)[C@@H]2CCCO[C@@H]21)C1CC1 | -7.03 |
| CC(C)c1nnc2n1CCN(Cc1csc(CC(=O)N(C)C)n1)C2 | 2.63 |
| COc1ccc(NC(=O)NCC(O)c2ccc(F)cc2F)c(OC)c1 (stereo not given) | 0.46 |
| Cc1ccc(Cl)cc1C(=O)N1CCC2(CC1)c1ccccc1[C@@H](N)[C@@H]2O | -6.01 |
| Cc1cc(C)n(CC2CCCN2C(=O)c2ccc3c(c2)nnn3C)n1 (stereo not given) | -3.73 |

Each compound was assayed against T1, Ubiquitin-activating enzyme e1, putative (Leishmania donovani (strain BPK282A1)) (UniProt E9BSI1) (assay: Leishmania donovani Ubiquitin Activating Enzyme (LdE1)). Conditions: 30 µM.
T1 sequence (whole entry): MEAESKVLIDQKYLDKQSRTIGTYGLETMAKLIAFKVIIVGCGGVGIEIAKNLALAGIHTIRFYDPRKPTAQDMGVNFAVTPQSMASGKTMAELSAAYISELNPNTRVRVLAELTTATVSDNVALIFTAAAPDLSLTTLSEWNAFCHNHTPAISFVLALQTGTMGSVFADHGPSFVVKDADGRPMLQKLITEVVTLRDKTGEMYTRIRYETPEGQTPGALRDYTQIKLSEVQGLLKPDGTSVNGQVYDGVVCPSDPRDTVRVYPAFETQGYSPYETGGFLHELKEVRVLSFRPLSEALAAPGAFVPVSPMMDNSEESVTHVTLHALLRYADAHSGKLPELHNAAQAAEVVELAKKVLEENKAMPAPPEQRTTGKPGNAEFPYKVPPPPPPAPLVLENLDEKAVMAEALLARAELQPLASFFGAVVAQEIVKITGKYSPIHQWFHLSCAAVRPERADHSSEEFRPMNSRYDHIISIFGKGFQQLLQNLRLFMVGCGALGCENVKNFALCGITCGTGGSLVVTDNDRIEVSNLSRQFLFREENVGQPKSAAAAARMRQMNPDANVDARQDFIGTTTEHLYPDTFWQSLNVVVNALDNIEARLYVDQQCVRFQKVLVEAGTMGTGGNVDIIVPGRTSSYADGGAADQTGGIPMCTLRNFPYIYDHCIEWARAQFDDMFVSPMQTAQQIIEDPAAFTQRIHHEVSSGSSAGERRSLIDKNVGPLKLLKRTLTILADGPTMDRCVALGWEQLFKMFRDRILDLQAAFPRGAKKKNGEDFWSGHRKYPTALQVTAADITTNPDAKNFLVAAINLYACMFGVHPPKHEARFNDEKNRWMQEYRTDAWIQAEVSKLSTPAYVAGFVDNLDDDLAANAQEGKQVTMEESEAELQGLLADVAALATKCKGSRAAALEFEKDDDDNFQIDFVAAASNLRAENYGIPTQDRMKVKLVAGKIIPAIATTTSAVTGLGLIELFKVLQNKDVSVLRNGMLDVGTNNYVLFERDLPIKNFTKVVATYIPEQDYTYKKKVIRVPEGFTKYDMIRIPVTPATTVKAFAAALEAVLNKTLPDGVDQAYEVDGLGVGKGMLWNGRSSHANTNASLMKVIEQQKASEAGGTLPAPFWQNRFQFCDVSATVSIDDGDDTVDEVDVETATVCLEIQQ
Format: functional
Set-up: scale not given: direction of the effect not stated beside the values

| SMILES | Percent Effect [%] |
| --- | --- |
| Cn1ccc(CN2CCC(COC3CCCC3)CC2)cc1=O | -59.5 |
| CCCC(NC(=O)c1cc(C)ccc1C)c1nnn[nH]1 (stereo not given) | 13.3 |
| NC(=O)C1CCCN(C(=O)c2cnc3c(cnn3C3CCCC3)c2)C1 (stereo not given) | 15.2 |
| Cc1ccc(NC2CCN(C(=O)CN(C)C3CC3)CC2)nn1 | -6.33 |
| CCCOCC(=O)NC1CCc2nc(C)cn2C1 (stereo not given) | 5.26 |
| CNC(=O)c1cc2c(nc1NCC(C)C)CCN(S(=O)(=O)C1CC1)CC2 | 2.7 |
| CC(C)n1cc(S(=O)(=O)N2CCCCC2)cn1 | 14.7 |
| Cc1cccc(N2CCN(C(=O)CN3CCN(CCO)CC3)CC2)c1 | 8.22 |
| CNc1cccc(C2CCCN(C(=O)c3ccncc3)C2)n1 (stereo not given) | 6.76 |
| CCN(CC)C(=O)Cn1ccc2cc(NC(=O)C3CCCO3)ccc21 (stereo not given) | 26.3 |
| Cc1nccn1-c1cc(CNC(=O)C(C)(C)C)ccn1 | 11 |
| CCOc1ccc(C(=O)NS(=O)(=O)c2cncc(Br)c2)cc1OC | 13.5 |
| CC(C)CNC(=O)CN1C=Nc2ccccc2S1(=O)=O | 7.89 |
| CC(CNC(=O)N1CCSCC1)Cc1cccs1 (stereo not given) | 0 |
| NS(=O)(=O)CCNC(=O)c1nnn(-c2ccc(F)cc2)c1C1CC1 | 8.11 |
| O=C(NCCOCC(F)(F)F)c1ccc(-c2ccco2)[nH]c1=O | 8.11 |
| O=C(NCCO)Nc1cccc(Cl)c1SC(F)F | -1.39 |
| Cc1nc(CN2CCCCC2Cn2cncn2)nc2ccccc12 (stereo not given) | 26 |
| N#CCSCCCN1CCCN(C(=O)c2ccccc2)CC1 | -5.48 |
| COC(=O)CCN1CCCC1c1ccccc1Cl (stereo not given) | -2.67 |

| SMILES | Percent Effect [%] |
| --- | --- |
| Cc1cncc(C2CCCN(C(=O)c3scnc3C)C2)n1 (stereo not given) | 1.35 |
| COCCc1noc(CN2CCN(CC(O)c3ccccc3)CC2)n1 (stereo not given) | 6.33 |
| O=C(NCc1ccc(F)cc1)N1CCC(C2OCCO2)CC1 | 7.89 |
| Cc1nn(C)c(C)c1C1CCCN1CC(=O)NC(C1CC1)C1CC1 (stereo not given) | 10.8 |
| Cn1ccc(C(=O)NC2CCC23CCN(C(=O)c2ccncc2)CC3)c1 (stereo not given) | 11 |
| CN(CC(=O)N1CCN(c2ncccn2)CC1)c1ccc(Cl)cn1 | 8.11 |
| Cc1ncsc1CN1CC[C@H]2OCC[C@@]2(C(=O)NC(C)C)C1 | 0 |
| Cc1nc(C)n(CC2CCCN(CCCOc3ccccc3)C2)n1 (stereo not given) | 1.27 |
| Cc1csc(CNC(=O)N(C)Cc2cnn(C)c2)n1 | 21.6 |
| Cc1noc(-c2ccc(N3CCCC(C(=O)N4CCSCC4)C3)nc2)n1 (stereo not given) | -2.74 |
| CC(=O)NCCNC(=O)CN1CCN(Cc2nccn2C)C(C)C1 (stereo not given) | 0 |
| COc1ccc(CNC2CCN(CCc3ccncc3)CC2)cc1O | 16.2 |
| O=C1[C@@H]2CCN(Cc3ccoc3)C[C@@H]2OCCN1Cc1cccnc1 | 13.3 |
| Cc1nccn1-c1cc(CNC(=O)CCNC(=O)C2CCCC2)ccn1 | 21.1 |
| Cc1nn(C)cc1CN1CCC(C2Nc3ccccc3S(=O)(=O)N2)CC1 (stereo not given) | 6.76 |
| O=C(N[C@@H]1CN(Cc2ccc3c(c2)OCO3)[C@@H]2CCCO[C@@H]21)C1CC1 | 0 |
| CC(C)c1nnc2n1CCN(Cc1csc(CC(=O)N(C)C)n1)C2 | 18.4 |
| COc1ccc(NC(=O)NCC(O)c2ccc(F)cc2F)c(OC)c1 (stereo not given) | 3.8 |
| Cc1ccc(Cl)cc1C(=O)N1CCC2(CC1)c1ccccc1[C@@H](N)[C@@H]2O | 5.41 |
| Cc1cc(C)n(CC2CCCN2C(=O)c2ccc3c(c2)nnn3C)n1 (stereo not given) | 8.22 |
